Sampled rows, rich in hits. Any-hit rate of the full collection: about 2.6%.
Cruzain Triton = cruzain (T. cruzi) inhibition with detergent; P25779; purified cruzain, Z-FR-AMC fluorescence, 0.01% Triton; Potency, µM, without a hit: max response, negative = inhibition, most hits filed as inhibitors; actives 0.43% (n = 200,000); AID 1478;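 note: plate controls were neutral wells for no effect and buffer without enzyme for full effect; nearly all actives have a fitted effect of over 40% in size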
Target sequence (P25779 123-467 limits assumed): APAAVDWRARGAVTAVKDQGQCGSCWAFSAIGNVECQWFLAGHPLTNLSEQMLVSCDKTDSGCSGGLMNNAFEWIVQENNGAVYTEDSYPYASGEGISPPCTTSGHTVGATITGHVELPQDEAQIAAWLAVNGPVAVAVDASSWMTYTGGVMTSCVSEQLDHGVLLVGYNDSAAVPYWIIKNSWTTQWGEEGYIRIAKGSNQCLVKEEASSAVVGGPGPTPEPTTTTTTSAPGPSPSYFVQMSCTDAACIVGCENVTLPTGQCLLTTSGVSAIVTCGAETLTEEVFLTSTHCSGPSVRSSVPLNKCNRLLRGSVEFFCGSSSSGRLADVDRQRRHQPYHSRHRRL
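In this qHTS format, compounds are incubated with 1.5 nM cruzain for 15 min at room temperature before 2 uM Z-FR-AMC is added. Release of AMC is followed at 360/450 nm, and progress is taken as the 60 s fluorescence difference.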
Cruzain noTriton = cruzain (T. cruzi) inhibition without detergent; P25779; purified cruzain, Z-FR-AMC fluorescence, no detergent; Potency, µM, inactives show max response, negative = inhibition, actives largely listed as inhibitors; actives 2.3% (n = 200,000); AID 1476;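 note: plate controls were enzyme without inhibitor for no effect and buffer without enzyme for full effect; nearly all actives have a fitted effect of over 40% in size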
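Detergent-free condition (0.00005% Triton X-100) in acetate buffer pH 5.5 with DTT. 1.5 nM enzyme and compound were pre-mixed 15 min, then 2 uM Z-FR-AMC substrate added; reaction progress from fluorescence change between first and third reads (60 s).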
Numbers without * were called inactive; ? = inconclusive. Calls come from the whole dose curve; as a rule, active = well fitted curve in the direction sought with a large enough effect; inconclusive = small, poorly fitted or top-dose-only effect, or another doubt; inactive = no such curve, though single readings can be large; an effect the other way counts as inactive or inconclusive. Potency is the fitted concentration of half-maximal effect.

SMILES	Cruzain Triton	Cruzain noTriton
O=C(Nc1ccc(Cl)cc1)Nc1nnc(SCc2ccc(Cl)cc2)s1	1%	7.9µM*
CCNc1nc(SCc2ccccc2)nc(N2CCOCC2)n1	-10%	2%
O=C(CSc1oc(-c2ccc(F)cc2)nc1S(=O)(=O)c1ccccc1)c1ccc(Cl)cc1	-5%	32µM*
Cc1ccc(C)n1-c1nnc(N2CCCC(C(=O)NCc3cccc(F)c3)C2)s1 (stereo not drawn)	-8%	-7%
CCOC(=O)c1ccc(NC(=O)Nc2cc(C)on2)cc1	2%	16µM*
CC1CCN(S(=O)(=O)c2ccc3nc(Nc4cccc(C(F)(F)F)c4)ccc3c2)CC1	0%	?
COc1ccc(COC(=O)c2[nH]c3c(c2C)C(=O)CC(c2ccc(OC)c(OC)c2)C3)cc1 (stereo not drawn)	-3%	?
COc1cccc(NC(=O)Cn2c(=O)n(CCCCC(=O)NCCc3ccccc3)c(=O)c3ccccc32)c1	-3%	4%
N#Cc1c(-c2cccnc2)c2c([nH]c1=S)CCCC2	-2%	-1%
O=C(COC(=O)c1ccc(O)cc1)Nc1ccc(Cl)cc1C(=O)c1ccccc1	-11%	-12%
Cc1ccccc1Nc1nc(Nc2ccccc2C)nc(SC2=NCCS2)n1	4%	?
CCC1=C(c2ccc(C)cc2)S(=O)(=O)N=C1N1CCC(C(=O)Nc2ccccc2F)CC1	-6%	15%
CC(=O)c1cccc(S(=O)(=O)N2CCN(c3ccccc3F)CC2)c1	-5%	-6%
O=[N+]([O-])c1ccc(N2CCN(S(=O)(=O)c3ccc(Cl)c(Cl)c3)CC2)cc1NCCN1CCOCC1	-5%	6%
CC(CCc1ccccc1)NC(=O)c1ccccc1 (stereo not drawn)	1%	10%
CC(C)(C)c1ccc(-c2nc(SCCCOc3ccccc3)n3[nH]c(=O)cc3n2)cc1	-7%	13µM*
CCc1ccc(NC(=O)C2CCCN2S(=O)(=O)c2cccc3nsnc23)cc1 (stereo not drawn)	-2%	-9%
COc1ccc(Cl)cc1NC(=O)Nc1ccc(Br)cn1	0%	13µM*
Cc1ccc(C(=O)/C=C\C(=O)c2ccc(C)cc2)cc1	-9%	-21%
O=C(COC(=O)/C=C/c1ccc(Cl)cc1)Nc1ccc2c(c1)OCCO2	-1%	-27%
CCCCC[CH2][Hg][S]C1=C2N=CNC2NC(N)=N1 (stereo not drawn)	-3%	-6%
N#Cc1c(NC(=O)Cn2cnc3ccccc3c2=O)oc(-c2ccccc2)c1-c1ccccc1	1%	25µM*
CCCCNC(=O)CC1Nc2ccccc2NC1=O (stereo not drawn)	-3%	5%
Cc1ccc(S(=O)(=O)c2nc(C)oc2NCc2ccccc2)cc1	20µM*	20µM*
O=C(NC1CC(=O)N(c2cccc(F)c2)C1)C1CC1 (stereo not drawn)	0%	7%
SMILES	Cruzain Triton	Cruzain noTriton
Cc1cc(C)n(CC(=O)Nc2cc(F)ccc2F)c(=O)c1C#N	-2%	6%
CC1=C(C(=O)OCc2ccc(C)cc2)C(c2ccccc2C(F)(F)F)CC(=O)N1 (stereo not drawn)	-2%	-12%
CCOCCc1nnc(NC(=O)C(=O)c2cc(C)n(-c3cccc(C)c3)c2C)s1	-9%	8%
COc1cccc(-c2cc(C(=O)Nc3nc4ccccc4s3)c3ccccc3n2)c1	-1%	13µM*
Cc1ccc(NC(=O)CSc2nc3nccnc3c(=O)n2CCc2c[nH]c3ccccc23)c(C)c1	-1%	-1%
O=C1CSC(c2cn(-c3ccccc3)nc2-c2cc3ccccc3oc2=O)N1Cc1ccco1 (stereo not drawn)	28µM*	?
COc1ccc(C(=O)c2sc(Nc3cccc(OC)c3)c(C(=O)Nc3cccc(C)c3C)c2N)cc1	0%	6.3µM*
CCN(CC)c1ccc(C(=O)N2CCc3c([nH]c4ccccc34)C2c2ccc(F)cc2)cc1 (stereo not drawn)	1%	16µM*
COc1ccc(/C=C2\N=C(C)N(c3ccc(C(=O)O)cc3)C2=O)cc1OC	-10%	-8%
COc1ccc(-c2c/c(=N\c3nc(-c4ccccc4)c(C)s3)c3ccccc3o2)cc1O	-4%	10µM*
O=C(c1ccc(Cn2c(=O)[nH]c3ccccc3c2=O)cc1)N1CCN(c2ccc(F)cc2)CC1	-6%	20%
Cc1ccc(NC(=O)Nc2nnc(CSCCOc3ccc(Cl)cc3)s2)cc1	0%	7.9µM*
CCc1c(C)sc2c1CCN(C(=O)Nc1cc(Cl)c(OC)cc1OC)C2c1ccccc1 (stereo not drawn)	-1%	6.3µM*
COc1ccc(S(=O)(=O)n2nc(OC(=O)c3ccco3)cc2N)cc1	13µM*	20µM*
Cn1cc(/C=C(\C#N)C(=O)Nc2ncc(Cc3cccc(Cl)c3)s2)c2ccccc21	-6%	7.9µM*
Cc1ccc([N+](=O)[O-])c(N)c1	2%	0%
CCOc1ccc(CNC(=O)c2cnc3sc(N4CCC(C)CC4)nn3c2=O)cc1OC	3%	-8%
C=Cn1ccnc1P(=S)(c1ccc(N(C)C)cc1)c1nccn1C=C	0%	?
CC(C)(C)OC(=O)N1CCC(N2CCN(Cc3ccccc3)C(=O)C2=O)CC1	0%	8%

Screening results from PubChem BioAssay.
